Compounds with a hit are over-represented: about 4.6% of the library has one in this group of screens.
Marburg entry inh: qHTS for inhibitors of binding or entry into cells for Marburg Virus; Marburg virus pseudotyped entry inhibition, cell reporter; Potency, µM (titrated, usually from 37.8 µM), inactives show top-dose activity change, negative = inhibition, actives largely listed as inhibitors; 300,000 tested, 1.8% active; calls by dose curve; tested in HEK293 cells
LASV entry inh: qHTS for Inhibitors of binding or entry into cells for Lassa Virus; Lassa virus pseudotype entry inhibition, cell reporter; Potency, µM (highest dose often 37.9 µM), for the others: at the top dose activity change, negative = inhibition, most hits filed as inhibitors; 300,000 tested, 1.2% active; AID 540256, 2011; calls by dose curve; tested in HEK293 cells; also: nearly all actives have a fitted effect of over 50% in size
VACV Venus inh: qHTS for Stage-Specific Inhibitors of Vaccinia Orthopoxvirus: Venus Reporter Primary qHTS. Vaccinia virus Venus reporter expression, fluorescence. Potency, µM (highest dose often 36.5 µM), inactives show at the top dose activity change, negative = inhibition, hits mostly inhibitors. 330,000 tested, 0.46% active; calls by dose curve; tested in A549 cells; also: nearly all actives have a fitted effect of over 30% in size
HCV inh: qHTS Assay for Inhibitors of Hepatitis C Virus (HCV) | Huh7.5.1 HCVcc-Cre infection, luciferase reporter, 44 h | Potency, µM (series often up to 41.8 µM), for the others: at the highest dose activity change, negative = inhibition, actives largely listed as inhibitors | 340,000 tested, 3.4% active | AID 651820, 2012; active = well fitted inhibition curve with a large enough effect; inconclusive = small, poorly fitted or top-dose-only effect, or another doubt; inactive = no such curve, though single readings can be large or run the other way
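Antiviral activity was scored by luciferase reporter output from cells infected with HCVcc-Cre (~0.5 moi) in presence of compound, 44 h infection period, cells seeded 1,000/well 4 h prior.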
VACV mCherry inh: qHTS for Stage-Specific Inhibitors of Vaccinia Orthopoxvirus: mCherry Reporter Primary qHTS. Vaccinia virus mCherry reporter infection, fluorescence. Potency, µM (series often up to 36.5 µM), for the others: at the top dose activity change, negative = inhibition, actives largely listed as inhibitors. 310,000 tested, 0.63% active; calls by dose curve; tested in A549 cells; also: nearly all actives have a fitted effect of over 35% in size
* = called active by the depositor; i = inactive; ? = inconclusive; . = no result shown; [ ] = another dose, or the depositor's remark. % is scaled to controls: 0 for no effect and ±100 for the full control effect; potency is read from the fitted curve at half-maximal effect.

SMILES	Marburg entry inh	LASV entry inh	VACV Venus inh	HCV inh	VACV mCherry inh
COc1ccccc1C1CN(CCNC(=O)[C@@H]2CSC(=O)N2)Cc2ccccc2O1 (some centres not stated)	.	.	-7%	.	-8%
Cc1c(-c2nsc(NC(=O)c3cccs3)n2)nnn1-c1ccc(Br)cc1	.	?	?	.	-32%
NC(N)=NC(=O)c1nc(Cl)c(N2CCCCCC2)nc1N	7.1µM*	?	?	?	-20%
O=c1cc(C(Cl)(Cl)Cl)oc2c1ccc1ccccc12	2.1µM*	?	-29%	?	?
Cc1ccc(CNC(=O)CCCCCn2c(=O)c3sccc3n(CC(=O)C(C)(C)C)c2=O)cc1	-18%[46.1 µM]	?	-16%	.	-16%
Cc1ccc2cccc(NC(=S)NC(=O)c3ccn(C)n3)c2n1	-4%	?	-10%	32µM*	-3%
COc1ccc(NC(=O)Cn2c(=O)oc3cc(S(=O)(=O)N4CCCC4)ccc32)cc1OC	-3%[46.1 µM]	-2%[46.1 µM]	-28%	.	-27%
COc1ccc(-c2csc3ncnc(N4CCN(S(=O)(=O)c5ccc(Cl)s5)CC4)c23)cc1	?	?	-21%	10µM*	?
COc1cccc(-c2ccnc(-n3ncc(C(=O)NCC4(N5CCCCC5)CCCC4)c3C)n2)c1	.	.	7%	.	-8%
CC(C)NC(=S)NC(=O)c1ccc(-c2ccccc2)cc1	?	-3%	-16%	14µM*	-24%
Cc1cc(C)c2c(=O)cc(C(=O)Nc3ccc(C)c(Cl)c3)oc2c1	8%[46.1 µM]	?	?	.	i
CCC(=O)N1CCN(c2ccnc3cc(Cl)ccc23)CC1	16%[46.1 µM]	10%[46.1 µM]	-24%	17%	-4%
Cc1ccc(S(=O)(=O)NC(C)(C)C)cc1C(=O)OC(C)C(=O)NC1CC1 (configuration not stated)	26%	3%	-21%	-4%	-9%
Nc1nc(N)c2nc(CNc3ccc(C(=O)N[C@H](CCC(=O)O)C(=O)O)cc3)cnc2n1	18%	.	.	.	.
CCOc1ccc(OCc2ccc(C(=O)N/N=C(\C)c3ccccn3)cc2)cc1	7.9µM*	11µM*	?	?	1.8µM*
O=C(Nc1ccc(N=Nc2ccccc2)c(NC(=O)C2CCCO2)c1)C1CCCO1 (configuration not stated)	?	?	?	2µM*	-12%
O=C1[C@H]2[C@H]3[C@H](O)[C@H](O)C/C(=N\OC[C@@H](O)COCc4ccco4)[C@H]3CC[C@H]2C(=O)N1C[C@@H]1CCCO1	-1%[14.2 µM]	.	.	.	.
COc1ccc(-c2sc3ccc(OC)cc3c2-c2ccc(OC)nc2)cc1	.	.	-8%	?	-1%
O=C(NN1C(=O)NC2(CCCCC2)C1=O)c1cc2cc(Cl)ccc2o1	.	.	.	4%	.
COc1ccc(CCNc2nc(=S)[nH]c3cc(OC)c(OC)cc23)cc1OC	.	.	-22%	?	0%
COc1ccc(Br)cc1-c1noc(-c2ccccc2)n1	6%	3%	-23%	-16%	.
COc1ccc(NC(=O)C2CCC(CNS(=O)(=O)c3ccc4c(c3)C(C)(C)C(=O)N4C)CC2)cc1 (configuration not stated)	.	-1%[46.1 µM]	-14%	.	-8%
COCCCNC(=O)c1ccc2c(=O)n(Cc3ccc(Cl)cc3)c(=S)[nH]c2c1	.	.	.	8%	.
CCOc1ccc(-c2cccc(NC(=O)c3cccs3)c2)nn1	9%[46.1 µM]	-9%	-15%	?	-12%
CC(NC(=O)CN1C(=O)NC(Cc2ccccc2)(Cc2ccccc2)C1=O)C12CC3CC(CC(C3)C1)C2 (configuration not stated)	?	?	?	-15%	10µM*
SMILES	Marburg entry inh	LASV entry inh	VACV Venus inh	HCV inh	VACV mCherry inh
Cc1ccc(NS(=O)(=O)c2ccc(NC(=O)c3cccc(NC(=O)C(C)C)c3)cc2)cc1	13µM*	?	?	10µM*	.
CC1CCN(CCCNC(=O)c2ccc(CSCc3cccc(Cl)c3)o2)CC1	12µM*	-18%	.	?	.
COc1cc(N(C)C)ccc1/C=C1\C=Cc2ccccc21	.	.	-18%	.	21%
CN(C)CCNc1ncnc2c1sc1nc(N3CCOCC3)c3c(c12)CC(C)(C)SC3	15µM*	?	.	10µM*	.
CN1CCN(CCCNC(=O)c2ccc(CSCc3cccc(Cl)c3)o2)CC1	?	11µM*	-26%	-28%	.
Cc1c(N2C(=O)S[C@H](CC(=O)O)C2=O)c(=O)n(-c2ccccc2)n1C	12%	.	.	.	.
CCCCCCc1ccc(N2C[C@H](CCCCC)[C@@H](CC(=O)NCc3ccc(OC)cc3)C2=O)cc1	.	.	?	12%	-8%
CC1Sc2ccc(S(=O)(=O)N3CCC(C(=O)NCC(C)c4ccccc4)CC3)cc2NC1=O (configuration not stated)	-29%[46.1 µM]	?	-11%	11µM*	-10%
Cc1ccc(S(=O)(=O)N2CCN(C(=O)c3cc4c(C)nn(-c5ccccc5C)c4s3)CC2)cc1	18µM*	?	?	?	?
CN1CCCC(CC2Oc3ccccc3Sc3ccccc32)C1 (configuration not stated)	?	?	?	11µM*	?
COc1cccc(CNC(=O)c2ccc(C)c(S(=O)(=O)N3CCCCC3)c2)c1	?	?	-25%	10µM*	?
CC(C)(C)SCCNC(=O)c1ccccc1	-4%	?	?	-4%	.
C[C@]1(c2cnc(Nc3ccccc3)s2)CCC(=O)O1	-10%[46.1 µM]	.	.	.	.
Cc1ccc(C(=O)Nc2sc3c(c2C(=O)O)CCCCC3)o1	6.3µM*	7.9µM*	?	11%	?
CN(Cc1ccccc1)C(=O)C(=O)Nc1ccc2nc3n(c(=O)c2c1)CCCCC3	4%[46.1 µM]	-18%[46.1 µM]	-7%	.	13%
COc1ccc(/C=C/C(=O)c2ccccc2O)cc1CN1CCOCC1	11µM*	?	3%	?	.
COC(=O)CN1C(=O)C(O)(c2c(C)[nH]c3ccccc23)c2ccccc21 (configuration not stated)	.	12%[46.1 µM]	2%	.	-5%
O=S(=O)(c1cccc(Cl)c1)N1CCN(c2nc(-c3ccccc3)nc3ccccc23)CC1	.	.	-19%	.	-6%
CCOC(=O)c1ccc(NC(=O)CN2CCN(C(=O)c3ccco3)CC2)cc1	?	-27%	-12%	-6%	-8%
CC1CCN(CCNC(=O)c2ccc3c(=O)n(Cc4ccc(Cl)cc4)c(=S)[nH]c3c2)CC1	.	.	.	6.3µM*	.
O=C(N/N=C/c1ccccc1O)C1CC(=O)N(c2ccc(F)cc2)C1 (configuration not stated)	?	?	?	?	14µM*
COc1ccc(-c2sc3cc(OC)c(OC)cc3c2-c2ccc(O)cc2)cc1	.	.	?	28µM*	?
c1ccc2c(c1)OC(CCCN1CCCCC1)c1ccccc1S2 (configuration not stated)	?	-17%	-26%	25µM*	-9%
C=CCSC(=C(C#N)C#N)c1cc2c([nH]1)CCCC2	?	11µM*	1%	13µM*	.

High-throughput results from PubChem.
